This is an account of results in PubChem BioAssay.

Structures are written as SMILES. Active and inactive are the calls of the source.

Experiment [1] is described as follows: small molecules captured by biotinylated probe aFSTL3 – biochemical, small-molecule microarray, fluorescence 635/667, stem cell growth factor project, primary screen (AID 1064).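 Note: measures binding of the biotinylated anti-FSTL3 antibody to printed compounds.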 As to conditions: higher = more signal.
Experiment [2] can be described thus: binders from COS7 lysate, DM2A8 probe, primary screen, torsin A project, cell lysate, small-molecule microarray, fluorescence 635/667 (AID 1065). To be noted: higher = more signal, COS7 lysate expressing mutant human TOR1A.
The nature of experiment [3]: small molecules captured by biotinylated probe aFGF2 – biochemical, small-molecule microarray, fluorescence 635/667, stem cell growth factor project, primary screen (AID 1067).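 Note: measures binding of biotinylated aFGF2 protein to printed compounds on slides; z-score merges feature fluorescence and signal-to-noise across triplicate slides.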 To be noted: higher = more signal.
Experiment [4] in a line: small molecules captured by biotinylated probe aFGF10 – biochemical, small-molecule microarray, fluorescence 635/667, stem cell growth factor project, primary screen (AID 1071).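 Note: score merges 667 nm spot intensity and signal to noise from triplicate slides.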 As to conditions: higher = more signal.
Experiment [5] addresses Neurogenic locus notch homolog protein 2 (Homo sapiens) (UniProt Q04721). Kind of experiment: small molecules binding Notch2 protein – biochemical, small-molecule microarray, 635 nm fluorescence, stem cell growth factors, primary screen (AID 1073). As to conditions: higher = more signal.
Experiment [6] has as its target Pro-neuregulin-1, membrane-bound isoform (Homo sapiens) (UniProt Q02297). Kind of experiment: small molecules binding neuregulin-1 protein – biochemical, small-molecule microarray, fluorescence 635/667, psychiatric disease protein project, primary screen (AID 1075).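 Note: score combines 667 nm spot fluorescence with signal to noise.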 As to conditions: NRG1 binding, 635 nm fluorescence, higher = more signal.
Experiment [7] relates to Neuregulin-1 EGF-like domain. The experiment can be described thus: small molecules binding NRG1 EGF domain – biochemical, small-molecule microarray, 635 nm fluorescence, primary screen (AID 1081).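 Note: binding of the protein to compounds printed on small-molecule microarray slides.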 As to conditions: higher = more signal.
The nature of experiment [8]: FRG1 expression reporter modulators in myotubes – cell-based, C2C12 myotubes, firefly/Renilla luciferase, luminescence, FRG1 inhibition for FSHD, primary screen (AID 1084). As to conditions: FRG1 promoter luciferase, higher = more signal, called active from +8 up or from −8 down.
The nature of experiment [9]: small molecules captured by biotinylated probe aFST – biochemical, small-molecule microarray, fluorescence 635/667, stem cell growth factor project, primary screen (AID 1086).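 Note: score merges 667 nm fluorescence with signal-to-noise of each printed compound spot.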 To be noted: higher = more signal.
The nature of experiment [10]: binders of probe aHhip on microarray, primary screen, stem cell growth factor project, biochemical, small-molecule microarray, fluorescence 635/667 (AID 1087).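 Note: score merges spot fluorescence at 667nm with spot signal to noise ratio.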 To be noted: higher = more signal.
Experiment [11] relates to PRMT1 (protein arginine N-methyltransferase 1). Kind of experiment: small molecules binding arginine methyltransferase PRMT1 – biochemical, small-molecule microarray, 635 nm fluorescence, primary screen (AID 1088).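 Note: binding of Prmt1 protein to compounds spotted on small-molecule microarray slides.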 To be noted: higher = more signal.
Experiment [12] is described as follows: growth effects on S. cerevisiae YJM789 – YJM789 clinical isolate, OD600, 24 h, basal, primary screen (AID 1089).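 Note: growth of clinical yeast isolate S. cerevisiae YJM 789 seeded 1000 cells per well; test concentration not given here.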 As to conditions: higher = more signal, called active from +8 up or from −8 down.
The nature of experiment [13]: S. pombe growth modifiers, basal conditions – strain 972, OD600, 24 h, no modulator, primary screen (AID 1090).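 Note: basal condition with compound alone and no growth modifier present; test concentration not given here.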 To be noted: S. pombe 972 growth, higher = more signal, called active from +8 up or from −8 down.
Experiment [14] in a line: budding yeast growth modifiers under rapamycin – strain BY4716, OD600, 96 h, primary screen (AID 1091). Note: test concentration not given here. As to conditions: S. cerevisiae BY4716 + rapamycin, higher = more signal, called active from +8 up or from −8 down.
Experiment [15] addresses Torsin-1A-interacting protein 2 (Homo sapiens) (UniProt Q8NFQ8). The experiment can be described thus: small molecules binding lysate-expressed LULL1 – cell lysate, human LULL1 lysate, 635/667 nm fluorescence, primary screen (AID 1092).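 Note: probe is lysate of COS7 cells overexpressing human LULL1; score merges per-feature 667 nm fluorescence with signal-to-noise.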 As to conditions: small-molecule microarray, hLULL1 lysate binding, 635 nm fluorescence; higher = more signal.
Experiment [16] can be described thus: optical density change of DRC41 E. coli – strain DRC41, OD650, 24 h, E. coli filamentation project, primary screen (AID 1093).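 Note: MC1000 strain lacking acrAB efflux and sulA so SOS filamentation is blocked; test concentration not given here.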 To be noted: E. coli DRC41 growth, higher = more signal, called active from +8 up or from −8 down.
Experiment [17] can be described thus: probe aLefty2 binding to arrayed compounds – biochemical, biotinylated probe, 635/667 nm fluorescence, primary screen (AID 1094).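 Note: score merges spot fluorescence near 667 nm with spot signal-to-noise ratio.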 To be noted: small-molecule microarray, higher = more signal.
For experiment [18], the system named is Noggin (protein binding on small-molecule microarray). The experiment can be described thus: small molecules binding Noggin protein – biochemical, 635/667 nm fluorescence, primary screen (AID 1095).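 Note: score merges 667 nm feature fluorescence with signal to noise over triplicate slides.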 To be noted: 635 nm fluorescence, higher = more signal.
Experiment [19] has as its target Neurogenic locus notch homolog protein 3 (Homo sapiens) (UniProt Q9UM47). The experiment can be described thus: small molecules binding NOTCH3 protein – biochemical, 635/667 nm fluorescence, primary screen (AID 1096). To be noted: small-molecule microarray, 635 nm fluorescence, higher = more signal.
A short description of experiment [20]: probe aEGFR binding to arrayed compounds – biochemical, biotinylated probe, 635/667 nm fluorescence, primary screen (AID 1097).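 Note: probe is a biotinylated anti-EGFR antibody binding compounds printed on slides; score combines fluorescence near 667 nm and signal to noise of each spot.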 To be noted: small-molecule microarray, higher = more signal.

Sequence of Neurogenic locus notch homolog protein 3 (Homo sapiens) (Q9UM47 whole entry, looked up): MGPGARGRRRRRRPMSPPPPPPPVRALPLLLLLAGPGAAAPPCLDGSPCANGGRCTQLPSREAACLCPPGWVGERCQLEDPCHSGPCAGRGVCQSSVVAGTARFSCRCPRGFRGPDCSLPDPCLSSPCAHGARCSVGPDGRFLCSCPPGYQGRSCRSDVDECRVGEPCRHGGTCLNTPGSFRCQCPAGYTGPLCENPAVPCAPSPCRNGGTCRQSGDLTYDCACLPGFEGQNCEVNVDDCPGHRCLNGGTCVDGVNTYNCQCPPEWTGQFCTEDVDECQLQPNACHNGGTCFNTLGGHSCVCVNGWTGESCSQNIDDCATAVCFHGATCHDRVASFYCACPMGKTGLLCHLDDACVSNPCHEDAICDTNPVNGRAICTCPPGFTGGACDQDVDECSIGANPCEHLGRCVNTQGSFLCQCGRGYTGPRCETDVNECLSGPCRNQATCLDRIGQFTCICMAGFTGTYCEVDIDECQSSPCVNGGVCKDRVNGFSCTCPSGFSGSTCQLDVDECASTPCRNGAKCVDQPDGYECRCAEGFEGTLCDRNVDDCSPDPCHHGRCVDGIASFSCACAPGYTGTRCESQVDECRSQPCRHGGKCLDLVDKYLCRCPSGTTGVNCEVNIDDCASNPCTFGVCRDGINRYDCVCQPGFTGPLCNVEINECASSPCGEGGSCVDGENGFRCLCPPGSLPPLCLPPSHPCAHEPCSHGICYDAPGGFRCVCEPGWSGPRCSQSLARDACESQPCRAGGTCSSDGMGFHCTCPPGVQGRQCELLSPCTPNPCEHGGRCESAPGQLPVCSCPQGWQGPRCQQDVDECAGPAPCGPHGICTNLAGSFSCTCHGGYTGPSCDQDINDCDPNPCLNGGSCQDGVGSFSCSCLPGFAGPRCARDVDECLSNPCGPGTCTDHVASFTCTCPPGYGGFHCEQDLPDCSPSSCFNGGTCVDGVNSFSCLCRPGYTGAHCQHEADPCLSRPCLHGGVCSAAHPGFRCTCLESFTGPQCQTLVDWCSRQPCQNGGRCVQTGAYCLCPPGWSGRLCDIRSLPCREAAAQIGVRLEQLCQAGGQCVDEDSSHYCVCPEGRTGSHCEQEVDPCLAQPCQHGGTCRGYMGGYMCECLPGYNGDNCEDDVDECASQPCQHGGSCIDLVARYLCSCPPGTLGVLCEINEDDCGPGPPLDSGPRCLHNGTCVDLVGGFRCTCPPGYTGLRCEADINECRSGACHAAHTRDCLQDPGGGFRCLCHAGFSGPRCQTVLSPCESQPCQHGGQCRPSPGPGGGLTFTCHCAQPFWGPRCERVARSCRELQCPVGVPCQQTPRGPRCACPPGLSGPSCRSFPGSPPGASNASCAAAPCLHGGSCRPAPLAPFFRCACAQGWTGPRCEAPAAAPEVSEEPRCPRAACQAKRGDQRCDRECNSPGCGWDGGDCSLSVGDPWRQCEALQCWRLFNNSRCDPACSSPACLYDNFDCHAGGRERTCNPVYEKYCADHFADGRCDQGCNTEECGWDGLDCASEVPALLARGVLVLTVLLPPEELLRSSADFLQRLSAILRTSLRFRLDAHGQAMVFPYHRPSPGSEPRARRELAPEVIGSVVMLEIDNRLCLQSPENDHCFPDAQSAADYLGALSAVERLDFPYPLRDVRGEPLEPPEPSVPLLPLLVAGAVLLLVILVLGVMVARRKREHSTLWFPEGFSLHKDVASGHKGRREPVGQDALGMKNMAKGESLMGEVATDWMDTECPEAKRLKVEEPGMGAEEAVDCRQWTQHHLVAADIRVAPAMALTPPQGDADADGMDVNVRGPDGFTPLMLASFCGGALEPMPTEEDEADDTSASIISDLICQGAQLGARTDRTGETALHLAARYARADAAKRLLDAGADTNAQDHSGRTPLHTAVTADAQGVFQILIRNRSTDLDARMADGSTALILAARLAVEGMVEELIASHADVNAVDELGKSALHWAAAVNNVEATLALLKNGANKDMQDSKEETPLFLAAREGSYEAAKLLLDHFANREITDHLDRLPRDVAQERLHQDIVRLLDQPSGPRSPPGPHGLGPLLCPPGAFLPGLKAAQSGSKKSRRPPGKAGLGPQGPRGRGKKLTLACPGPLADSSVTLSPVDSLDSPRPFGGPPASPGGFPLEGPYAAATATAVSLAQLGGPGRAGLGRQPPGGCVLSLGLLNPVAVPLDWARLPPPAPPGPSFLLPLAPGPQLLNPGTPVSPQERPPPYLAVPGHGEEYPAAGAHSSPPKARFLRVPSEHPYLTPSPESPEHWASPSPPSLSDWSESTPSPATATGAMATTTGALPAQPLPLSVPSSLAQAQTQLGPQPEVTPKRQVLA
Sequence of Torsin-1A-interacting protein 2 (Homo sapiens) (Q8NFQ8 whole entry, looked up): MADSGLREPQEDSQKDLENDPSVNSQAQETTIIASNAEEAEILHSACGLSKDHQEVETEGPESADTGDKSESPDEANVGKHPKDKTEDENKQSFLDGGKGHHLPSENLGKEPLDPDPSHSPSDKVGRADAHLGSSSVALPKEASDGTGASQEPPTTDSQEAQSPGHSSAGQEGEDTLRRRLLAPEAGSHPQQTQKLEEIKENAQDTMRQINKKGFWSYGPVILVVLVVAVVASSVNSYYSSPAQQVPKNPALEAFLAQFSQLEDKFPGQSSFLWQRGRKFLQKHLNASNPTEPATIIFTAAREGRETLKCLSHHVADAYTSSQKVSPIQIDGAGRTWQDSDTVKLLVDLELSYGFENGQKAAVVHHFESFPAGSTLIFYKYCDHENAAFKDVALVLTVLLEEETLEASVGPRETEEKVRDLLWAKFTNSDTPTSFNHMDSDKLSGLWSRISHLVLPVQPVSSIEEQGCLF
Sequence of Pro-neuregulin-1, membrane-bound isoform (Homo sapiens) (Q02297 whole entry, looked up, the tested form may be a part, canonical isoform): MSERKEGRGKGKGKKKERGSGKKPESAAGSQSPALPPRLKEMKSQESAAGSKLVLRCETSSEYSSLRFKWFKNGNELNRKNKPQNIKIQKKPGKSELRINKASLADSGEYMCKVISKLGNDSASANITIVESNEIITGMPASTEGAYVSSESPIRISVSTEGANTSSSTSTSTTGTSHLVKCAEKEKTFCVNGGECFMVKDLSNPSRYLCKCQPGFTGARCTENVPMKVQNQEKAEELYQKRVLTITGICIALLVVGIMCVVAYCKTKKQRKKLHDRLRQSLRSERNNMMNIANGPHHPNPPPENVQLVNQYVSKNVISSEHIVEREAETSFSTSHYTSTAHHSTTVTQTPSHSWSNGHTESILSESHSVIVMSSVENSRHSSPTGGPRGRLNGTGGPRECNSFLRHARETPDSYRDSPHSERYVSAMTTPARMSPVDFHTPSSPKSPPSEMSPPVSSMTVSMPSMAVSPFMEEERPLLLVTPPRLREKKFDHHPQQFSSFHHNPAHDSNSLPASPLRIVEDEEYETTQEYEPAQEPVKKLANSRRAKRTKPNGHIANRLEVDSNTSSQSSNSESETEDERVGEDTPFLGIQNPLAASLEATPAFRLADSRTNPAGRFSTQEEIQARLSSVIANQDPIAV

In the case of `COC(=O)[C@@]1(Cc2ccc(OC)cc2)[C@H]2c3cc(C(=O)N4CCCC4)n(Cc4c(-c5ccccc5)noc4C)c3C[C@H]2CN1C(=O)c1ccccc1`, the composite z-score amounted to 0.194 in experiment [1]; 0.245 in experiment [2]; 0.336 in experiment [3]; 0.812 in experiment [4]; 1.71 in [5]; 1.31 in experiment [6]. Also, the composite z-score in experiment [7] was found to be 1.25; in [9] it was 1.73; in experiment [10], 1.79; in experiment [11], 0.525; in experiment [15], 3.31; in experiment [17], 0.422. Further, the composite z-score came out at 0.658 in experiment [18], 1.04 in experiment [19] and 0.374 in experiment [20]. Besides, the z-score in experiment [8] is 0.44 (inactive); in experiment [12], 0.729 (inactive); in experiment [13], 1.32 (inactive); in experiment [14] it was 1.77 (inactive); in experiment [16], 0.19 (inactive).
On to `[N-]=[N+]=Nc1ccccc1[C@H]1OC(c2ccc(OCCCO)cc2)=N[C@@]1(Cc1ccccc1)C(=O)N1CCCCC1`, for which the composite z-score is 0.308 in experiment [1]; -0.182 in experiment [2]; -0.0044 in [3]; 0.692 in [4]; 1.63 in experiment [5]; 1.01 in experiment [6]. In addition, the composite z-score was 1.32 in experiment [7]; 0.763 in experiment [9]; -0.0994 in experiment [10]; 1.54 in experiment [11]; 3.29 in [15]; 0.339 in [17]. The composite z-score in experiment [18] turned out to be 0.94; in experiment [19] it was 1.08; in [20], 0.286. In addition, the z-score is -1.02 (inactive) in [8]; -2.09 (inactive) in experiment [12]; 0.708 (inactive) in experiment [13]; 2.21 (inactive) in experiment [14]; 0.774 (inactive) in experiment [16].
For `CCOC(=O)C[C@H]1[C@H](OC(=O)c2ccc(C(=O)c3ccccc3)cc2)[C@@H](NC(=O)Cc2ccc(OC)cc2)c2cc(OCCCO)ccc2N1C(=O)c1ccccc1`, the composite z-score is -0.045 in experiment [1]; 0.135 in experiment [2]; -0.107 in [3]; 0.172 in [4]; 0.227 in experiment [5]; -0.104 in experiment [6]. For the same compound, the composite z-score was 0.676 in experiment [7]; 0.518 in experiment [9]; -0.0994 in experiment [10]; 0.139 in [11]; 1.19 in experiment [15]; 0.0759 in experiment [17]. The composite z-score in [18] is 0.359; in [19], -0.0979; in experiment [20], -0.0219. Moreover, the z-score in experiment [8] is -0.587 (inactive); in experiment [12], -0.12 (inactive); in experiment [13], 0.169 (inactive); in experiment [14], -0.378 (inactive); in experiment [16] it was -0.978 (inactive).
Consider `COCCOC(=O)N1C(=O)[C@@]2(c3cc(C#Cc4ccc(OC)cc4)ccc31)[C@H](C(=O)Nc1nc3ccccc3s1)[C@H]1C(=O)O[C@H](c3ccccc3)[C@H](c3ccccc3)N1[C@@H]2c1ccc(OCCO)cc1`, for which the composite z-score is -0.51 in experiment [1]; 0.661 in [2]; -0.0569 in [3]; 0.784 in experiment [4]; 1.21 in experiment [5]; 0.138 in experiment [6]. Besides, the composite z-score in experiment [7] was 1.11; in experiment [9] it was 0.632; in experiment [10] it was -0.0618; in experiment [11], 1.56; in [15], 1.02; in experiment [17], -0.0699. Moreover, the composite z-score in [18] came to 1.54; in experiment [19] it was 1.13; in experiment [20], 0.0311. Besides, the z-score in [8] was 4.61 (inactive); in [12] it was 3.34 (inactive); in [13], 2.1 (inactive); in experiment [14], 4.58 (inactive); in experiment [16], 0.575 (inactive).
For the compound `COCCCNC(=O)[C@@]1(Sc2ccc(C)cc2)CC(=O)N(C2CCCCC2)[C@@H]1c1ccc(CO)cc1`, the composite z-score in experiment [1] was 0.863; in [2], -0.596; in [3], 0.0019; in experiment [4] it was 0.0381; in experiment [5], -0.957; in experiment [6] it was -0.113. Moreover, the composite z-score in [7] is -0.119; in experiment [9], -0.37; in experiment [10], -0.191; in [11], 1.08; in experiment [15] it was 2.96; in experiment [17], 0.0977. The results for the composite z-score in experiment [18], in experiment [19] and in experiment [20] were -0.804, 0.0236 and -0.221, respectively. Besides, the z-score was -0.721 (inactive) in experiment [8]; -0.858 (inactive) in experiment [12]; 0.478 (inactive) in experiment [13]; -0.874 (inactive) in experiment [14]; 0.195 (inactive) in [16].
